Assay [1] in a line: resazurin metabolic signal in HepG2 cells – cell-based, resazurin fluorescence, 24 h, PK04 Diversity Set, profiling panel (AID 1172). Also: test concentration not given here. Conditions: HepG2 viability, higher = more signal. (The colour change of resazurin is a common sign of viable cells or microbes.)
Assay [2] can be described thus: budding yeast growth changes without added modifier – OD600, strain BY4716, 24 h, basal condition, primary screen (AID 1173). Particulars: S. cerevisiae BY4716 growth, OD600, 24 h; higher = more signal, called active from +8 up or from −8 down.
Assay [3] can be described thus: viability profiling in MM1S myeloma cells – cell-based, resazurin fluorescence, basal, 24 h, PK04 Diversity Set, profiling panel (AID 1174).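 Also: MM1S multiple myeloma cell line; test concentration not given here.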 Conditions: higher = more signal, called active from +8 up or from −8 down.
The target in assay [4] is Dihydroorotate dehydrogenase (quinone), mitochondrial (Plasmodium falciparum (isolate 3D7)) (UniProt Q08210). The assay can be described thus: inhibition of P. falciparum DHODH – biochemical, C-terminal His tag, absorbance 600 nm, primary screen (AID 1175).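 Also: recombinant parasite enzyme with a five histidine tag at its C terminus; test concentration not given here.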 Particulars: PfDHODH enzyme, DCIP absorbance 600 nm; higher = more signal, called active from +8 up or from −8 down.

Assay [5] can be described thus: inhibition of PAO1 biofilm formation – strain PAO1, LB-PBS medium, absorbance 600 nm, primary screen (AID 1176). Also: test concentration not given here. Conditions: P. aeruginosa PAO1 growth/biofilm, A600, 12 h; higher = more signal.
The nature of assay [6]: growth modulation of vineyard yeast isolate – strain RM11-1a, OD600, basal, 24 h, primary screen (AID 1177).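 Also: cultures grown under basal conditions with no added stressor; test concentration not given here.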 Conditions: S. cerevisiae RM11-1a growth, OD600, 24 h; higher = more signal, called active from +8 up or from −8 down.
Assay [7] is described as follows: growth of efflux-deficient E. coli DRC39 – strain DRC39, OD650, 24 h, E. coli filamentation inducers, primary screen (AID 1178).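 Also: growth measured as culture turbidity by optical density at 650 nm; test concentration not given here.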 Conditions: E. coli DRC39 acrAB, higher = more signal, called active from +8 up or from −8 down.
The nature of assay [8]: growth of efflux-deficient E. coli DRC39 – strain DRC39, OD650, 48 h, E. coli filamentation inducers, primary screen (AID 1179).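 Also: screen aims at cell division blockers that make cells filament.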 Conditions: E. coli DRC39 delta-acrAB growth, higher = more signal, called active from +8 up or from −8 down.
Assay [9] is described as follows: viability profiling in RPMI8226 myeloma cells – cell-based, resazurin fluorescence, basal, 24 h, PK04 Diversity Set, profiling panel (AID 1180).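 Also: RPMI8826 multiple myeloma cell line at 5000 cells per well; test concentration not given here.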 Particulars: higher = more signal.
Assay [10] concerns the target E3 ubiquitin-protein ligase XIAP (Homo sapiens) (UniProt P98170). Put plainly: small molecules binding XIAP protein – biophysical, small-molecule microarray, fluorescence 635 nm, primary screen (AID 1181).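 Also: score merges 667 nm emission and signal to noise over triplicate slides.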 Particulars: higher = more signal.

SMILES strings stand for the structures. The source made the active and inactive calls. Unless noted, no rule for the calls is given here.

Sequence of Dihydroorotate dehydrogenase (quinone), mitochondrial (Plasmodium falciparum (isolate 3D7)) (Q08210 whole entry, looked up): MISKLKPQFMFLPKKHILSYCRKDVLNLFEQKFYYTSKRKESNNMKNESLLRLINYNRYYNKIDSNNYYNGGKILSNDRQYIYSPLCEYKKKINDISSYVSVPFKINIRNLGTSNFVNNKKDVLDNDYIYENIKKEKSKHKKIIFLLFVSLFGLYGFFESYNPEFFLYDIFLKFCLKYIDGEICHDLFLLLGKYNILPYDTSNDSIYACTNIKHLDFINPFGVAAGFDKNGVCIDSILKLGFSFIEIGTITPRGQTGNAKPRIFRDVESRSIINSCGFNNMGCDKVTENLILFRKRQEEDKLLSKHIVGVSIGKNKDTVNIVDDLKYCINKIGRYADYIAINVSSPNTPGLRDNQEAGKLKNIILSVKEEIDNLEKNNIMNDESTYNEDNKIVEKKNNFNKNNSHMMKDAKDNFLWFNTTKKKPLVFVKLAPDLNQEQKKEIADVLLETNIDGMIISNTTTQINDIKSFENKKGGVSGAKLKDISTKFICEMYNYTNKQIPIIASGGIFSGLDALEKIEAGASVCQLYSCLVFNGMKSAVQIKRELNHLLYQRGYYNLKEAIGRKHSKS
Sequence of E3 ubiquitin-protein ligase XIAP (Homo sapiens) (P98170 whole entry, looked up): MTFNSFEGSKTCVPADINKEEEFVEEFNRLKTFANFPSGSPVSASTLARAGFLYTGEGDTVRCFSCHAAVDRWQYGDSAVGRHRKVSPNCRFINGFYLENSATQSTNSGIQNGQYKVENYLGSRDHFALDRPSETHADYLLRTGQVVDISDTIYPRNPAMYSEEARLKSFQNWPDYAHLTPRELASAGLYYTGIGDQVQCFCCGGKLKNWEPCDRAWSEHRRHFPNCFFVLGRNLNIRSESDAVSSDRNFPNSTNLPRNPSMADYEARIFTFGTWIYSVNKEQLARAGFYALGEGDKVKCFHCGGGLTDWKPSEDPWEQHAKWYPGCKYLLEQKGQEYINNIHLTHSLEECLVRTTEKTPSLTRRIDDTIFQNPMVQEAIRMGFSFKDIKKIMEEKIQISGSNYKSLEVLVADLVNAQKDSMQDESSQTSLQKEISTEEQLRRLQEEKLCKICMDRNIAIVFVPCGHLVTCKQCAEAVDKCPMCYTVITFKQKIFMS

As for `C=C(C)C1C(=C)CN([C@H](CO)c2ccccc2)C1=O` (stereo not given in full), the z-score in [1] is 1.04; in assay [2], -2.16 (inactive); in assay [3], 0.267 (inactive); in assay [5], -0.611 (inactive); in [6], 0.229 (inactive); in assay [7] it was 0.692 (inactive). For the same compound, the z-score was -0.829 (inactive) in assay [8] and -0.403 in assay [9]. For the same compound, the composite z-score in assay [4] was -0.232 (inactive); in [10] it was -0.11.
Consider `C=CCOC(=O)[C@@H]1[C@H]2C(=O)O[C@H](c3ccccc3)[C@H](c3ccccc3)N2[C@H](c2ccc(OCCOC(=O)[C@@H]3C[C@@H]4C(=O)N[C@@H](CCCCN(C)C)C(=O)N4[C@@H]3c3ccc(O)cc3)cc2)[C@@]12C(=O)Nc1ccc(I)cc12`, for which the z-score in assay [1] is 0.883; in [2], -0.955 (inactive); in assay [3], -0.078 (inactive); in assay [5], 0.531 (inactive); in [6], 1.65 (inactive); in assay [7] it was -0.821 (inactive). The figures for the z-score in [8] and in assay [9] were 0.0885 (inactive) and -0.153, respectively. In addition, the values for the composite z-score in assay [4] and in assay [10] were -0.262 (inactive) and -0.157, respectively.
As for `CCOC(=O)C[C@H]1[C@H](OC(=O)Cc2ccc3c(c2)OCO3)[C@@H](NC(=O)c2ccc(-c3ccccc3)cc2)c2cc(OCCCO)ccc2N1C(=O)c1ccc2ccccc2n1`, the z-score in assay [1] was 0.138; in assay [2], -2.85 (inactive); in [3], 0.878 (inactive); in [5] it was -0.906 (inactive); in assay [6], -1.63 (inactive); in assay [7], 1.26 (inactive). In addition, the z-score in [8] was 0.455 (inactive); in [9], 0.356. The composite z-score is -2.91 (inactive) in assay [4] and -0.102 in assay [10].
Turning to `CCOC(=O)[C@H]1C/C=C/C[C@H](C(=O)OCC)C(=O)O[C@H]2[C@@H](OC)O[C@H](CO)[C@@H](OC(=O)Nc3cccc(F)c3)[C@@H]2OC1=O`, the z-score was -5.49 in assay [1]; -0.218 (inactive) in assay [2]; -9.05 (active) in assay [3]; 1.74 (inactive) in [5]; 1.84 (inactive) in assay [6]; 0.675 (inactive) in assay [7]. The z-score in assay [8] is 1.23 (inactive); in assay [9] it was -7.34. Moreover, the figures for the composite z-score in assay [4] and in assay [10] were -0.0103 (inactive) and 0.125, respectively.
With `[N-]=[N+]=NCc1ccccc1[C@@H]1OC(c2ccc(OCCCO)cc2)=N[C@]1(Cc1ccccc1N=[N+]=[N-])C(=O)N1CCOCC1`, the z-score in assay [1] was -0.54; in assay [2] it was -0.532 (inactive); in assay [3], -1.21 (inactive); in assay [5], 0.727 (inactive); in assay [6], 0.602 (inactive); in [7], -0.38 (inactive). The z-score was -0.265 (inactive) in [8] and -1.64 in assay [9]. Moreover, the composite z-score in assay [4] was -0.52 (inactive); in assay [10] it was 0.358.
`O=C1OCCC/C=C\[C@H]2OC34C=CCN(Cn5nnc6ccccc65)C(=O)[C@H]3N(CCCCCCO)C(=O)[C@@H]4C12` (stereo not given in full): the z-score in [1] was 1.14; in assay [2] it was -1.45 (inactive); in [3], 0.651 (inactive); in [5], 1.07 (inactive); in [6], -1.16 (inactive); in [7], 1.09 (inactive). Also, the z-score in [8] was 1.18 (inactive); in [9], 0.598. The composite z-score in assay [4] is -0.332 (inactive); in assay [10], -0.203.
`COC(=O)C(CC#Cc1ccc2c(c1)[C@]1(C(=O)N2)[C@H](c2ccc(O)cc2)N2[C@H](c3ccccc3)[C@H](c3ccccc3)OC(=O)[C@H]2[C@@H]1C(=O)Nc1nc2ccccc2s1)C(=O)OC`: the z-score in [1] is 0.0384; in assay [2], -1.11 (inactive); in assay [3] it was 1.05 (inactive); in assay [5] it was 1.27 (inactive); in assay [6], -1.44 (inactive); in assay [7], 0.666 (inactive). Also, the z-score in assay [8] was 1.04 (inactive); in [9], 0.12. The composite z-score in assay [4] is -5.21 (inactive); in assay [10] it was -0.313.
Take `O=C1C2C=CC(C(O)C(c3ccccc3)c3ccccc3)N(n3cnnc3)C2C(=O)N1Cc1ccccc1` (stereo not given): the z-score in assay [1] was 0.264; in assay [2], -1.94 (inactive); in assay [3], -1.15 (inactive); in assay [5], 0.285 (inactive); in assay [6] it was -0.255 (inactive); in assay [7], -0.514 (inactive). The z-score in assay [8] was -0.305 (inactive); in [9], -1.11. In addition, the composite z-score is -0.436 (inactive) in assay [4] and 0.223 in assay [10].
`COc1ccc([C@H]2OC[C@@H]3CC4(CC=CC4)C(=O)N32)cc1`: the z-score in assay [1] is -0.876; in assay [2] it was -0.897 (inactive); in assay [3], 0.305 (inactive); in assay [5], -0.0634 (inactive); in assay [6] it was 0.504 (inactive); in assay [7], -0.632 (inactive). Also, the z-score in [8] was -0.688 (inactive); in assay [9], 0.012. Besides, the composite z-score is -0.177 (inactive) in assay [4] and -0.0118 in assay [10].
In the case of `CCCCN1CC=CC23O[C@@H]4C=CCOC(=O)[C@@H]4[C@H]2C(=O)N(CCCCCO)[C@@H]3C1=O` (stereo not given in full), the z-score in assay [1] was 0.371; in assay [2], 0.0133 (inactive); in assay [3], -0.86 (inactive); in assay [5] it was 0.91 (inactive); in [6] it was -0.176 (inactive); in assay [7] it was -0.967 (inactive). Also, the z-score in assay [8] is -0.982 (inactive); in assay [9], -0.531. For the same compound, the results for the composite z-score in assay [4] and in assay [10] were -0.165 (inactive) and 0.327, respectively.
For the compound `CCCC#C[Si](O[C@H](CC)c1cn([C@H](CO)Cc2ccccc2)nn1)(C(C)C)C(C)C`, the z-score in [1] was 0.442; in assay [2], -12.8 (active); in assay [3] it was 0.11 (inactive); in assay [5] it was 0.0885 (inactive); in assay [6], 0.852 (inactive); in assay [7] it was -0.281 (inactive). The values for the z-score in assay [8] and in [9] were -0.154 (inactive) and 0.114, respectively. Also, the composite z-score in [4] was 0.225 (inactive); in assay [10], -0.121.
Regarding `COC(=O)[C@@]1(Cc2ccc(F)cc2)[C@H]2c3cc(C(=O)N(C)C)n(Cc4ccc(S(C)(=O)=O)cc4)c3C[C@H]2CN1C(=O)c1ccccc1`, the z-score is -0.304 in assay [1]; 0.571 (inactive) in assay [2]; -0.0532 (inactive) in [3]; 0.122 (inactive) in assay [5]; 0.325 (inactive) in [6]; -0.104 (inactive) in assay [7]. The z-score in assay [8] is 0.118 (inactive); in assay [9] it was -1.04. The composite z-score in assay [4] was 0.382 (inactive); in assay [10], -0.102.
On to `CC(C)C(CO)N1C(=O)[C@@H]2[C@H]3C(=O)OCC=C[C@H]3OC23C=CCN(C(C)C)C(=O)[C@@H]13` (stereo not given in full), for which the z-score in assay [1] was 1.18; in assay [2], 0.55 (inactive); in assay [3] it was 0.713 (inactive); in [5], -0.565 (inactive); in assay [6] it was 0.73 (inactive); in assay [7], 0.074 (inactive). The z-score was -0.137 (inactive) in assay [8] and 0.634 in [9]. The composite z-score in [4] was 0.0658 (inactive); in assay [10], -0.0719.
